Sampled rows, rich in hits. Any-hit rate of the full collection: about 1.1%.
TcdB inh = TcdB glycohydrolase inhibitors, primary screen, biochemical, single point, plate reader | TcdB glycohydrolase enzymatic assay | inhibition, % at 9.99 µM | 0.24% of 350,000 active | AID 652162, 2013; in the data active = inhibition above about 10%
Target sequence (P18177 whole entry, looked up): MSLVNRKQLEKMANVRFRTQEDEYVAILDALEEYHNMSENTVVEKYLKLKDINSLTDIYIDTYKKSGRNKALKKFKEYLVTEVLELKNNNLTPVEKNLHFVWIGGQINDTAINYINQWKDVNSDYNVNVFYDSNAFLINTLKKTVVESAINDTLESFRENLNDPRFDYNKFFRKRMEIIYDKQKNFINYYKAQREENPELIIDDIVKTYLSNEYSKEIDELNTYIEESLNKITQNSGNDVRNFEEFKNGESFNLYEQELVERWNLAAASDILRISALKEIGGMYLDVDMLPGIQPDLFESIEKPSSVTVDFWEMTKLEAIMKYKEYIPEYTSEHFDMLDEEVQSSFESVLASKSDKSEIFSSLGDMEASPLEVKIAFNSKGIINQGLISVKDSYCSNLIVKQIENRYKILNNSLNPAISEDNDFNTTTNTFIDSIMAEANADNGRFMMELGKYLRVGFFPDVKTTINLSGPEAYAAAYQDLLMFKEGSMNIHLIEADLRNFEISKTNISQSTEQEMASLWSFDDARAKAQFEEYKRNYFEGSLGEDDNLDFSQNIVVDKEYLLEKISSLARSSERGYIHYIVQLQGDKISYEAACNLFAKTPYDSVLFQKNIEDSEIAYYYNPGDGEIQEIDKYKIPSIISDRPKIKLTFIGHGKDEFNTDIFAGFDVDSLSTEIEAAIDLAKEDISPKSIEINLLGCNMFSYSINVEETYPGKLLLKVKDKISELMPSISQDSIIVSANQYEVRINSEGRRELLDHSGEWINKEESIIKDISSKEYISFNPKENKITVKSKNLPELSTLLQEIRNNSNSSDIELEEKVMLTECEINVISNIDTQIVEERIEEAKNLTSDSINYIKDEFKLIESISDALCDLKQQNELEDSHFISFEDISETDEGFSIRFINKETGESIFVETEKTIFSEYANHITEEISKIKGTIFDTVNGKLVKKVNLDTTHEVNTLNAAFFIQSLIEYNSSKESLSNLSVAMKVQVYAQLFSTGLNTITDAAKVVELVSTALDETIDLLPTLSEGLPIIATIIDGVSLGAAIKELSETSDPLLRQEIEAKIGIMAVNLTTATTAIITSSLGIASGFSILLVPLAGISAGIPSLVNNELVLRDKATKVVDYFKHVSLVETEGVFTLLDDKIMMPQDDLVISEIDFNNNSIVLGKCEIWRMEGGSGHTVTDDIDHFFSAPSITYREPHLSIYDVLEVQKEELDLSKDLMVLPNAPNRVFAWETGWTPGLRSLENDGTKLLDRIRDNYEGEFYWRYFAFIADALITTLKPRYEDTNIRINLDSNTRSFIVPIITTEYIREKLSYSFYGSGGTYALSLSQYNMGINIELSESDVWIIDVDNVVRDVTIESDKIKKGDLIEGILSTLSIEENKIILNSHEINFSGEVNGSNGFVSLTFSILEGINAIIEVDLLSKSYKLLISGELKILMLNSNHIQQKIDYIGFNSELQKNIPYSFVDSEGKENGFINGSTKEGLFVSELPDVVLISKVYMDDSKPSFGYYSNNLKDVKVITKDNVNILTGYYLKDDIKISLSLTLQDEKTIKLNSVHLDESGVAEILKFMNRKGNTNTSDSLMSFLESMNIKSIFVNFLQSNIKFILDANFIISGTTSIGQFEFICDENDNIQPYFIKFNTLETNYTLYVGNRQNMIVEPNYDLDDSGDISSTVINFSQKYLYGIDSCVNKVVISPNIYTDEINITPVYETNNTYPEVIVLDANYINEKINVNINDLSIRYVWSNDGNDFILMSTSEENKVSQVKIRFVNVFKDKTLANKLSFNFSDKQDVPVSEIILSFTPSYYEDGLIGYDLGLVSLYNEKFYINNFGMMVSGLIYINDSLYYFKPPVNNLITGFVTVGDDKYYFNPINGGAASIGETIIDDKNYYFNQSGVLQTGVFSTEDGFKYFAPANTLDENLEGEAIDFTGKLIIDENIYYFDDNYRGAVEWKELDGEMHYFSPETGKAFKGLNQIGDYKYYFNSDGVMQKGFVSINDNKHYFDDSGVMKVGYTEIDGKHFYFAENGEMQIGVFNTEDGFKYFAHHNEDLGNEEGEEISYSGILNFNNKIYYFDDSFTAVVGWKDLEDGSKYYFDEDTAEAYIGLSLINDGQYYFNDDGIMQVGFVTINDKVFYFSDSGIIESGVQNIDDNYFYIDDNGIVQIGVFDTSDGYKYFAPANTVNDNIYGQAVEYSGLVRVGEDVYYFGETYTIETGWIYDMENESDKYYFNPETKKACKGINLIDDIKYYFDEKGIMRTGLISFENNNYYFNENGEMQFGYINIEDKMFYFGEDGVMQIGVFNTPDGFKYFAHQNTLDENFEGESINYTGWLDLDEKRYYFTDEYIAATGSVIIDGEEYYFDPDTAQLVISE
FadD28 binding = inhibitors of FadD28 bisubstrate probe binding, primary screen, biochemical, fluorescence polarization, single point; inhibition, % at 12.5 µM; 0.22% of 360,000 active; AID 588549, 2011; in the data active = inhibition above about 8.5%, passing the limit was not always enough; inconclusive = no clear call, values can overlap the other calls
PfHsp40 rescue = rescue of yeast from PfHsp40 toxicity, primary screen, S. cerevisiae, ATP luminescence | S. cerevisiae expressing PfHsp40, growth rescue | growth rescue, % at 12.5 µM | 0.68% of 340,000 active; in the data active = growth rescue above about 28%, passing the limit was not always enough; inconclusive = no clear call, values can overlap the other calls;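 note: yeast W303a lacking pdr1 and pdr3 grown in galactose medium; growth measured after three days at 30 °C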
Mtb BioA inh = M. tuberculosis BioA enzyme inhibitors, primary screen, biochemical, plate reader, single point, HTS. 7,8-diaminopelargonic acid synthase BioA (Mycobacterium tuberculosis). purified M. tuberculosis BioA enzyme. inhibition, % at 9.99 µM. 0.096% of 360,000 active. AID 602481, 2012; in the data active = inhibition above about 40%; inconclusive = no clear call, values can overlap the other calls
PrP 5UTR inh = inhibition of PrP 5' UTR reporter expression. 0.35% of 340,000 active. cell-based PrP 5' UTR mRNA reporter, plate reader. inhibition, % (test concentration not listed); in the data active = inhibition above about 52%
Numbers stand for hits.

For Cc1ccc(Nc2ccc(-n3ccnc3)nn2)cc1C the results were FadD28 binding inactive, PfHsp40 rescue 66, Mtb BioA inh inactive and PrP 5UTR inh inactive.
COc1ccc(C(=O)NC(CC(=O)O)c2cc([N+](=O)[O-])ccc2Cl)cc1 (centres undefined) was read as TcdB inh inactive, FadD28 binding inactive, PfHsp40 rescue inactive, Mtb BioA inh inactive and PrP 5UTR inh inactive.
`O=[N+]([O-])c1ccc(Sc2nc3ccccc3o2)c([N+](=O)[O-])c1` gave TcdB inh inactive, FadD28 binding inactive, PfHsp40 rescue inactive, Mtb BioA inh inactive and PrP 5UTR inh inactive.
Cc1c(C(=O)O)cccc1-c1ccc(/C=N/Nc2ccc(Br)cc2)o1 was read as FadD28 binding 17.1, PfHsp40 rescue 355.1, Mtb BioA inh 57.0 and PrP 5UTR inh inactive.
C/C=C/c1cnc2c(c1)C(=O)N([C@H](C)CO)C[C@H](C)[C@H](CN(C)Cc1cccc(C(=O)O)c1)O2 was read as TcdB inh inactive and Mtb BioA inh inactive.
CN(C)c1ccc(C(=O)NCc2ccc3c(c2)OCO3)cc1 was read as TcdB inh inactive, FadD28 binding inactive, PfHsp40 rescue inactive, Mtb BioA inh inactive and PrP 5UTR inh inactive.
C#CCOCCOCCOCCNc1nc(N2CCN(C(=O)CCCCCCCCCCNC(=O)[C@H]([C@@H](C)CC)n3cc(CCCCCN)nn3)CC2)nc(N2CCN(C(=O)CCCCCCCCCCNC(=O)[C@H]([C@@H](C)CC)n3cc(CCCCN=C(N)N)nn3)CC2)n1 was read as FadD28 binding inactive, PfHsp40 rescue 69.0, Mtb BioA inh inactive and PrP 5UTR inh inactive.
CC(C)=CCOc1c2occc2cc2ccc(=O)oc12 was read as TcdB inh 13.5, FadD28 binding inactive, PfHsp40 rescue inactive, Mtb BioA inh inactive and PrP 5UTR inh inactive.
`O=C(C[C@H]1CC[C@@H]2[C@H](COC[C@H](O)CN2S(=O)(=O)c2ccc(F)cc2)O1)N[C@@H]1CCN(Cc2ccccc2)C1` gave TcdB inh inactive and Mtb BioA inh inactive.
For Clc1ccc2c(c1)c1cc(Cl)ccc1n2CN1CCOCC1 the results were FadD28 binding inactive, PfHsp40 rescue 367.4, Mtb BioA inh inactive and PrP 5UTR inh inactive.
`Cc1cccc(COC(=O)CCCNC(=O)c2ccc(Cl)cc2)c1` gave TcdB inh inactive, FadD28 binding inactive, PfHsp40 rescue 77, Mtb BioA inh inactive and PrP 5UTR inh inactive.
CCCc1nc2c(=O)n(C)c(=O)nc-2n(C)n1 was read as TcdB inh inactive, FadD28 binding inactive, PfHsp40 rescue 125, Mtb BioA inh inactive and PrP 5UTR inh inactive.
C[C@@H]1CN([C@H](C)CO)C(=O)Cc2cc(NS(=O)(=O)c3ccccc3)ccc2O[C@H]1CN(C)S(=O)(=O)c1cccs1 was read as TcdB inh inactive.
For N/C(=N\OC(=O)CCCOc1ccc(Cl)cc1Cl)c1ccncc1 the results were TcdB inh inactive, FadD28 binding inactive, PfHsp40 rescue 170, Mtb BioA inh inactive and PrP 5UTR inh inactive.
O=Cc1ccccc1-n1cncn1 was read as TcdB inh inactive, FadD28 binding inactive, PfHsp40 rescue inactive, Mtb BioA inh inactive and PrP 5UTR inh 79.8.
For COCC(=O)Nc1ccc2c(c1)C(=O)N(C)C[C@@H](OC)[C@@H](C)CN(C)[C@H](C)CO2 the results were TcdB inh inactive and Mtb BioA inh inactive.
`CC(C)(C)NC(=O)NC(=O)CSc1nnc(-c2ccccc2F)n1N` gave FadD28 binding inactive, PfHsp40 rescue inactive, Mtb BioA inh inactive and PrP 5UTR inh inactive.
Screening O=C(CSc1nnc(-c2ccccc2)n1Cc1ccccc1)NNC(=O)c1ccccc1O returned TcdB inh inactive, FadD28 binding inactive, PfHsp40 rescue 166, Mtb BioA inh inactive and PrP 5UTR inh inactive.
Screening Cn1c(SCC(=O)NNC(=O)c2ccccc2O)nnc1-c1ccccc1 returned TcdB inh inactive, FadD28 binding inactive, PfHsp40 rescue 106 and PrP 5UTR inh inactive.
For COc1cccc(/C=N/n2c(C3CCCCC3)n[nH]c2=S)c1O the results were TcdB inh inactive, FadD28 binding 14.6, PfHsp40 rescue inactive, Mtb BioA inh inactive and PrP 5UTR inh inactive.
Screening Cc1ccc(N=Cc2cc(Cc3ccccc3Cl)cc([N+](=O)[O-])c2O)c(O)c1 returned FadD28 binding inactive, PfHsp40 rescue 83 and PrP 5UTR inh inactive.
For O=C(c1ccncc1)N1CC[C@@H]2[C@@H](CO)Nc3ccc(C4=CCCCC4)cc3[C@@H]21 the results were TcdB inh inactive and Mtb BioA inh inactive.
Screening COc1ccccc1NC(=O)C1CCCN(c2ncnc3c2nc2n3CCCCC2)C1 (centres undefined) returned TcdB inh inactive, FadD28 binding inactive, PfHsp40 rescue inactive, Mtb BioA inh inactive and PrP 5UTR inh inactive.
`C[C@H](CO)N1C[C@H](C)[C@H](CN(C)Cc2ccc(C(F)(F)F)cc2)Oc2ccc(NS(=O)(=O)c3cccs3)cc2C1=O` gave TcdB inh inactive and Mtb BioA inh inactive.
CC(=O)c1ccc(NC(=O)Nc2ccc(NS(=O)(=O)c3ccc(C)cc3)cc2)cc1 was read as FadD28 binding 11.2, PfHsp40 rescue inactive and PrP 5UTR inh inactive.
Screening Cc1cccnc1NC(=S)NCCc1ccccc1 returned TcdB inh inactive, FadD28 binding inactive, PfHsp40 rescue 60.5 and PrP 5UTR inh inactive.
CN1C(=O)c2cc(NC(=O)Cc3cccs3)ccc2OC[C@H]2O[C@H](CC(=O)N[C@@H]3CCN(Cc4ccccc4)C3)CC[C@H]21 was read as TcdB inh inactive and Mtb BioA inh inactive.
Screening FC(F)(F)c1cccc(Sc2cc(C(F)(F)F)nc(-c3ccccn3)n2)c1 returned FadD28 binding inactive, PfHsp40 rescue inactive, Mtb BioA inh inactive and PrP 5UTR inh inactive.
O=C(C[C@H]1C[C@H]2c3cc(NC(=O)c4cccnc4)ccc3O[C@H]2[C@@H](CO)O1)NCc1cc(F)ccc1F was read as TcdB inh inactive and Mtb BioA inh inactive.
`CS(=O)(=O)Nc1ccc2c(c1)[C@@H]1C[C@H](CC(=O)N3CCCCC3)O[C@@H](CO)[C@@H]1O2` gave Mtb BioA inh inactive.
For Oc1c(Br)cc(Br)c2cccnc12 the results were TcdB inh inactive, FadD28 binding inactive, PfHsp40 rescue 148, Mtb BioA inh inactive and PrP 5UTR inh inactive.
`O=C(NCCN1CCCC1)[C@@H]1N[C@@H]2c3ccc(C4=CCCCC4)c(=O)n3C[C@@H]2[C@H]1CO` gave TcdB inh inactive and Mtb BioA inh inactive.
For CNC(=O)C[C@H]1CC[C@H]2[C@@H](COC[C@@H](O)CN2S(=O)(=O)c2ccc(Oc3ccccc3)cc2)O1 the results were TcdB inh inactive and Mtb BioA inh inactive.
For CCc1cc(C(=O)c2ccc(OC)cc2)c(N)s1 the results were TcdB inh inactive, FadD28 binding inactive, PfHsp40 rescue inactive, Mtb BioA inh inactive and PrP 5UTR inh inactive.

Bioassay records (PubChem)
